Laboratory results taken from PubChem BioAssay AID1159580 (chemical genetic matrix, 2015).
About 2,000 (36%) of roughly 5,500 compounds were called active. Inconclusive results (about 18%) are left out. No stated cut-off is given here; in the data, active means normalized growth mostly below about 0.91 (no sharp cut-off); inconclusive means no clear call, values can overlap the other calls; inactive means mostly above about 0.92. This is one part of the list.

Assay: chemical genetic growth profiling, strain panel (AID 1159580);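 further: tested at 20 µM; growth read once vehicle control cultures reached saturation at 30 °C; 1 = growth at the plate median or of vehicle wells; lower values mean less growth of the strain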
Conditions: S. cerevisiae deletion strains, growth OD

Measured: normalized growth

Cc1cn[nH]c1
active: locus YDR195W, strain ref2 1.16 [resistant]
inactive: locus YAL021C, strain ccr4, hits give low values 1.05 | locus YAL026C, strain drs2, hits give low values 1.02 | locus YAL030W, strain snc1, hits give low values 1.03 | locus YAL040C, strain CLN3, hits give low values 0.992 | locus YBL061C, strain skt5, hits give low values 1.02 | locus YBR009C, strain hhf1, hits give low values 1.02 | locus YBR023C, strain chs3, hits give low values 1.03 | locus YBR171W, strain sec66, hits give low values 1.04 | locus YBR231C, strain swc5, hits give low values 1.04 | locus YBR279W, strain paf1, hits give low values 1.02 | locus YCL011C, strain gbp2, hits give low values 1.02 | locus YCL016C, strain dcc1, hits give low values 1.02 | locus YCL061C, strain MRC1 (second series), hits give low values 0.99 | locus YCL069W, strain vba3, hits give low values 1.03 | locus YCR088W, strain abp1, hits give low values 1.01 | locus YDL005C, strain med2, hits give low values 1.03 | locus YDL040C, strain nat1, hits give low values 1.01 | locus YDR001C, strain nth1, hits give low values 1.01 | locus YDR069C, strain doa4, hits give low values 1.06 | locus YDR137W, strain rgp1, hits give low values 1.01 | locus YDR150W, strain NUM1, hits give low values 0.986 | locus YDR159W, strain sac3, hits give low values 0.99 | locus YDR297W, strain sur2, hits give low values 1.02 | locus YDR334W, strain swr1, hits give low values 1.03 | locus YDR335W, strain msn5, hits give low values 1.02 | locus YDR363W, strain ESC2, hits give low values 1.02 | locus YDR392W, strain spt3, hits give low values 1.1 | locus YEL003W, strain gim4, hits give low values 1.02 | locus YEL037C, strain rad23, hits give low values 1.01 | locus YEL061C, strain CIN8 (second series), hits give low values 1.01 | locus YER002W, strain NOP16, hits give low values 1.01 | locus YER015W, strain faa2, hits give low values 1.02 | locus YER016W, strain bim1, hits give low values 1.01 | locus YER111C, strain swi4, hits give low values 1.02 | locus YER155C, strain BEM2 (second series), hits give low values 1.13 | locus YFR010W, strain ubp6, hits give low values 1.05 | locus YGL167C, strain pmr1, hits give low values 1.02 | locus YGL173C, strain kem1, hits give low values 1.01 | locus YGL227W, strain vid30, hits give low values 1.01 | locus YGL240W, strain doc1, hits give low values 1.05 | locus YGL253W, strain hxk2, hits give low values 1.01 | locus YGR078C, strain PAC10, hits give low values 0.984 | locus YHR013C, strain ard1, hits give low values 1.1 | locus YHR027C, strain rpn1, hits give low values 1.03 | locus YHR030C, strain SLT2, hits give low values 0.971 | locus YHR079C, strain IRE1, hits give low values 0.962 | locus YHR142W, strain chs7, hits give low values 1.06 | locus YJL092W, strain hpr5, hits give low values 1.02 | locus YJL095W, strain BCK1 (second series), hits give low values 1.02 | locus YJL095W, strain BCK1, hits give low values 1.03 | locus YJL115W, strain asf1, hits give low values 1.01 | locus YJL129C, strain trk1, hits give low values 1.06 | locus YJL154C, strain vps35, hits give low values 1.02 | locus YJL164C, strain tpk1, hits give low values 1.03 | locus YJL166W, strain qcr8, hits give low values 1.03 | locus YJR066W, strain TOR1, hits give low values 0.924 | locus YJR075W, strain HOC1, hits give low values 1.02 | locus YKL160W, strain elf1, hits give low values 1.01 | locus YKR026C, strain gcn3, hits give low values 1.01 | locus YKR091W, strain srl3, hits give low values 1.02 | locus YLL001W, strain dnm1, hits give low values 1.02 | locus YLL026W, hits give low values 1.02 | locus YLL041C, strain sdh2, hits give low values 1.02 | locus YLR027C, strain aat2, hits give low values 1.01 | locus YLR113W, strain HOG1, hits give low values 1.02 | locus YLR221C, strain rsa3, hits give low values 1.02 | locus YLR258W, strain gsy2, hits give low values 1.03 | locus YLR262C, strain YPT6 (second series), hits give low values 1.02 | locus YLR320W, strain mms22, hits give low values 1.08 | locus YLR342W, strain FKS1, hits give low values 1.03 | locus YLR357W, strain rsc2, hits give low values 1.09 | locus YLR370C, strain arc18, hits give low values 1.03 | locus YLR384C, strain iki3, hits give low values 1.01 | locus YML120C, strain ndi1, hits give low values 1.01 | locus YMR058W, strain fet3, hits give low values 1.03 | locus YMR125W, strain sto1, hits give low values 1.03 | locus YMR129W, hits give low values 1.01 | locus YMR205C, strain PFK2, hits give low values 1.08 | locus YMR231W, strain pep5, hits give low values 1.02 | locus YMR307W, strain GAS1, hits give low values 1 | locus YNL071W, strain lat1, hits give low values 1.06 | locus YNL153C, strain GIM3, hits give low values 1.02 | locus YNL175C, strain NOP13, hits give low values 0.994 | locus YNL183C, strain NPR1, hits give low values 0.934 | locus YNL197C, strain WHI3, hits give low values 0.996 | locus YNL209W, strain ssb2, hits give low values 1.02 | locus YNL224C, strain SQS1, hits give low values 1.02 | locus YNL248C, strain rpa49, hits give low values 1.02 | locus YNL322C, strain KRE1 (second series), hits give low values 1.02 | locus YNL322C, strain KRE1, hits give low values 0.974 | locus YNR049C, strain mso1, hits give low values 1.01 | locus YOR001W, strain rrp6, hits give low values 1.03 | locus YOR070C, strain gyp1, hits give low values 1.02 | locus YOR080W, strain dia2, hits give low values 1.04 | locus YOR083W, strain WHI5 (second series), hits give low values 1.01 | locus YOR083W, strain WHI5, hits give low values 1.02 | locus YOR106W, strain vam3, hits give low values 1.03 | locus YOR231W, strain MKK1, hits give low values 0.985 | locus YOR265W, strain rbl2, hits give low values 1.02 | locus YOR270C, strain vph1, hits give low values 1.08 | locus YOR290C, strain snf2, hits give low values 1.03 | locus YPL051W, strain arl3, hits give low values 1.02 | locus YPL055C, strain LGE1, hits give low values 1.02 | locus YPL078C, strain atp4, hits give low values 1.04 | locus YPL106C, strain sse1, hits give low values 1.1 | locus YPL240C, strain hsp82, hits give low values 1.01 | locus YPL241C, strain CIN2, hits give low values 0.981 | locus YPL256C, strain CLN2, hits give low values 0.938
